This is an account of results in PubChem BioAssay (NCATS).

Assay [1] can be described thus: AP1 Signaling Pathway (AID 357).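 Note: ME-180 reporter cells stimulated with EGF at its EC50 level; % is set by controls: 0 for no effect and ±100 for the full control effect.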 Particulars: ME-180 AP-1-bla reporter, EGF-induced, beta-lactamase ratio, 5 h; at 38 µM (top of the series) unless noted. The method, boiled down:
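Read-out was the 460nm/530nm emission ratio (excitation 405nm) after CCF4 loading for 2.5 hours at room temperature. Cells carried an AP-1-driven beta-lactamase reporter, were stimulated with EC50 EGF plus compound for 5 hours, and AC50 values came from titrations.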

Assay [2] concerns the target Cytochrome P450 1A2 (Homo sapiens) (UniProt P05177). In words: p450-cyp1a2 (AID 410; calls by dose curve; note: potency is the fitted concentration of half-maximal effect;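 for activity change, negative = inhibition: -100% = full effect of reference inhibitor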). The method, boiled down: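 Read-out is luminescence from luciferin produced by CYP1A2 demethylation of Luciferin-ME (100uM, at Km). Detection reagent stopped the 60 min NADPH-dependent reaction; signals were normalized to 57 uM furafylline.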
The nature of assay [3]: NFAT Signaling Pathway (AID 444).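 Note: carbachol stimulus at about its EC50 of 1 µM final; % is set by controls: 0 for no effect and ±100 for the full control effect.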 Particulars: Jurkat NFAT-bla M1, carbachol, beta-lactamase ratio, 5 h. The method, boiled down: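 Jurkat cells carrying an NFAT-driven β-lactamase reporter and co-transfected muscarinic M1 receptor were treated with compound plus carbachol (1 uM final, an EC50 level) for 5 h at 37 °C. CCF4 loading followed for 1 h at RT; 460/530 nm ratio gave %activity.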

Assay [4] concerns the target Glucocorticoid receptor (Homo sapiens) (UniProt P04150). In words: GR-GFP Redistribution (AID 450;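 active = compounds whose dose series gives a full or clear partial fitted curve of increased nuclear translocation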; note: potency is the fitted concentration of half-maximal effect). Particulars: U2OS GR-GFP nuclear translocation, laser cytometry, 2 h.
The target is the same in assay [5]. In words: GR-EFC Redistribution (AID 451; calls by dose curve; note: potency is the fitted concentration of half-maximal effect). Particulars: CHO-K1 GR-EFC translocation, beta-gal luminescence, 2 h. In a few lines: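 CHO-K1 cells stably expressing nuclear-localized β-gal enzyme acceptor and GR fused C-terminally to the enzyme donor fragment; ligand-driven nuclear translocation restores β-gal by complementation. Compounds titrated up to 46 uM final, 2 h at 37 °C; luminescence read.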

Assay [6] has as its target Mitogen-activated protein kinase 10 (Mus musculus) (UniProt Q61831). In words: JNK3 AlphaScreen Assay (AID 530).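 Note: kinase came from lysate of stimulated human HepG2 cells; signal reports phosphorylation of biotinylated GST-cJun 1-79 at Ser73 with 10 µM ATP; % is set by controls: 0 for no effect and ±100 for the full control effect.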 The method, boiled down:
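Biotinylated GST-cJun(1-79) served as substrate for JNK3 in HepG2 lysates stimulated with IL-1beta and TNF-alpha. ATP was 10 uM final, pH 7.6. Ser73 phosphorylation was quantified by AlphaScreen (680 nm excitation).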

The nature of assay [7]: Stat Signaling Pathway (AID 446).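 Note: ME-180 cervical cancer cells given 40 pM IL-6 alongside compound; SIE-controlled beta-lactamase reporter measured as 460/530 nm FRET emission ratio; % is set by controls: 0 for no effect and ±100 for the full control effect.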 Particulars: ME-180 (cervical carcinoma) SIE beta-lactamase reporter, IL-6 stimulated, 5 h. In a few lines:
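Overnight-plated ME-180 cells bearing a STAT Inducible Element beta-lactamase reporter; 5 h co-exposure to compound and 40 pM IL-6; values normalized to 300 pM IL-6 and 125 nM JAK inhibitor controls.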

Assay [8] in a line: Cell Viability - BJ (AID 421; calls by dose curve;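 note: potency is the fitted concentration of half-maximal effect; cells exposed to compound for 40 hours at 37 °C before readout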). Particulars: BJ fibroblast viability, qHTS. The method, boiled down:
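Quantitative HTS: ATP depletion in BJ cells after 40 hr compound exposure in complete culture medium, detected with CellTiter-Glo; AC50 from standard Hill fits.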
(In general: Quantitative high-throughput screening tests each substance at several concentrations.)

A short description of assay [9]: Cell Viability - Jurkat (AID 426;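 active = dose-dependent loss of cell ATP signal giving a full or clear fitted curve, ranked by lower potency value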; note: potency is the fitted concentration of half-maximal effect). The note with it: qHTS. The method, boiled down:
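Cytotoxicity was scored as loss of cellular ATP, measured by luciferase-based luminescence, in Jurkat clone E6-1 cells after 40 h compound treatment; tamoxifen and doxorubicin served as positive controls.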

Assay [10] can be described thus: Cell Viability - Hek293 (AID 427;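 active = compounds whose dose-response curve shows a full or clear partial loss of cell viability, called from curve shape rather than a numeric limit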;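 note: potency is the fitted concentration of half-maximal effect; cells exposed to compound for 40 hours at 37 °C before reading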). The note with it: qHTS. In a few lines:
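AC50 values derive from Hill-modelled concentration-response of ATP-based luminescence, normalized between DMSO-only and 100 uM tamoxifen controls. Cells were exposed in complete culture medium for 40 hr at 37 °C before detection.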

Assay [11] in a line: Cell Viability - HepG2 (AID 433; calls by dose curve;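 note: potency is the fitted concentration of half-maximal effect; potency for ATP loss meaning cytotoxicity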). The note with it: qHTS. The method, boiled down:
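HepG2 cells, 1500 per well, treated 40 hr at 37 °C in complete medium; viability from intracellular ATP by CellTiter-Glo luminescence. Normalized to DMSO and 100 uM tamoxifen; AC50 from Hill fit of qHTS concentration-response.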

Assay [12] can be described thus: Cell Viability - MRC5 (AID 434; calls by dose curve;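 note: potency is the fitted concentration of half-maximal effect; potency reflects cytotoxicity seen as loss of intracellular ATP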). The note with it: MRC5 lung fibroblast viability, qHTS. The method, boiled down: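 Decrease in intracellular ATP, quantified by luciferase light output, reflects compound toxicity toward MRC5 cells exposed for 40 hr in complete culture medium. Concentration-response curves, scaled between DMSO and 100 uM tamoxifen, gave AC50 values.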

Assay [13] in a line: Cell Viability - SK-N-SH (AID 435; calls by dose curve;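 note: potency is the fitted concentration of half-maximal effect; compound exposure lasted 40 h at 37 °C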). The note with it: SK-N-SH neuroblastoma cell viability qHTS. The method, boiled down:
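SK-N-SH neuroblastoma cells (1500/well) treated 40 h at 37 °C in complete medium; viability read as cellular ATP by CellTiter-Glo luminescence. Normalized to DMSO and 100 uM tamoxifen; AC50 from Hill fits of qHTS concentration-response.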

The nature of assay [14]: Cell Viability - N2a (AID 540; active = well fitted curve in the direction sought with a large enough effect; an effect the other way counts as inactive or inconclusive;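 note: plate controls were DMSO alone for no effect and tamoxifen control for full effect; nearly all actives have a fitted effect of over 45% in size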). In a few lines: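 In this qHTS cytotoxicity screen, ATP-dependent luciferase luminescence reports viable N2a cells after a 40 hr compound exposure in complete culture medium. Potencies are AC50 values from standard Hill equation fits.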
Assay [15] is described as follows: Cell Viability - NIH 3T3 (AID 541; active = well fitted curve in the direction sought with a large enough effect; an effect the other way counts as inactive or inconclusive;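 note: plate controls were DMSO alone for no effect and tamoxifen positive control for full effect; nearly all actives have a fitted effect of over 25% in size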). The method, boiled down: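 In this cytotoxicity screen, acute toxicity is scored as an ATP drop measured by CellTiter-Glo in NIH 3T3 fibroblasts following a 40 hr, 37 °C incubation with compound.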
A short description of assay [16]: Cell Viability - HUV-EC-C (AID 542; active = well fitted curve in the direction sought with a large enough effect; an effect the other way counts as inactive or inconclusive; note: % is set by controls: 0 for no effect and ±100 for the full control effect; nearly all actives have a fitted effect of over 35% in size). In a few lines:
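Concentration-dependent ATP loss in HUV-EC-C cells is the measure. Exposure lasts 40 hr at 37 °C; luminescence follows CellTiter-Glo addition, and Hill fits give AC50.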

Assay [17] in a line: Cell Viability - H-4-II-E (AID 543; active = well fitted curve in the direction sought with a large enough effect; an effect the other way counts as inactive or inconclusive; note: % is set by controls: 0 for no effect and ±100 for the full control effect; nearly all actives have a fitted effect of over 35% in size). The method, boiled down: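 AC50 from Hill-modelled qHTS concentration-response curves. H-4-II-E rat hepatoma cells in complete medium, 40 hr exposure at 37 °C, viability by CellTiter-Glo ATP luminescence.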
Assay [18] in a line: Cell Viability - SH-SY5Y (AID 544; active = well fitted curve in the direction sought with a large enough effect; an effect the other way counts as inactive or inconclusive;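 note: 0% = DMSO alone and -100% = 100 µM tamoxifen; nearly all actives have a fitted effect of over 55% in size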). In a few lines: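 Quantitative HTS in SH-SY5Y neuroblastoma cells, 40 hr treatment at 37 °C, ATP content by luciferase luminescence; AC50 from Hill fits.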
A short description of assay [19]: Cell Viability - Renal Proximal Tubule (AID 545; active = well fitted curve in the direction sought with a large enough effect; an effect the other way counts as inactive or inconclusive;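 note: 0% = DMSO only and -100% = 100 µM tamoxifen; nearly all actives have a fitted effect of over 40% in size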). In a few lines:
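Rat renal proximal tubule primary cells, 1000/well, exposed to compounds for 40 hr at 37 °C in complete medium; cellular ATP read by CellTiter-Glo luminescence. AC50 from concentration-response fitted with standard Hill equation.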

Where [20] appears, read: at 38 µM (top of the series) unless noted.

Values joined by “and” are separate entries in the source; they are usually repeats but may differ in a detail not shown here. Identical values can stand only once. A number with no mark means an inactive call. Results filed as inconclusive are left out. Active and inactive are the calls of the source. Unless noted, calls come from the whole dose curve; as a rule, active = well fitted curve in either direction with a large enough effect (not every such curve was filed as active); inconclusive = small, poorly fitted or top-dose-only effect, or another doubt; inactive = flat fitted curve, though single readings scatter.

Glucocorticoid receptor (Homo sapiens), sequence (P04150 whole entry, looked up, the tested form may be a part): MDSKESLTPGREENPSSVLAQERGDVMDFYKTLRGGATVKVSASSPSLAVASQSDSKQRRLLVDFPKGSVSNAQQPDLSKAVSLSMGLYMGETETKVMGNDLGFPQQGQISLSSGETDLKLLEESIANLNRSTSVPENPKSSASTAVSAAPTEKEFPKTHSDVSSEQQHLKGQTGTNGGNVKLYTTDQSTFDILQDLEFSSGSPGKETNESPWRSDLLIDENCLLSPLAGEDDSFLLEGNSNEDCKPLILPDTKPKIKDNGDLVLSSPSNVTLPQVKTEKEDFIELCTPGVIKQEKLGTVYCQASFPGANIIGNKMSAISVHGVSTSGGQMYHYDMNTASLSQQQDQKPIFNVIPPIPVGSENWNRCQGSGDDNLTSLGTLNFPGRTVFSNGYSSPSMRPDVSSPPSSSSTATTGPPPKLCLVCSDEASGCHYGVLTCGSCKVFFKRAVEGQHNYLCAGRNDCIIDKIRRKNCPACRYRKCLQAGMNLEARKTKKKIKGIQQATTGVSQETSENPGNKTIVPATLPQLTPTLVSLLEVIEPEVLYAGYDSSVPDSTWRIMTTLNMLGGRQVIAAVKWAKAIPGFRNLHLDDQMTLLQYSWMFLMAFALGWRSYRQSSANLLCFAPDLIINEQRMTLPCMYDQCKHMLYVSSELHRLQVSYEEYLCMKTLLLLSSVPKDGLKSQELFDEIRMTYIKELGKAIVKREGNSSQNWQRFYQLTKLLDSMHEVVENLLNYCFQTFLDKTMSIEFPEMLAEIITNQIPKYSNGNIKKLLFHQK
Cytochrome P450 1A2 (Homo sapiens), sequence (P05177 whole entry, looked up): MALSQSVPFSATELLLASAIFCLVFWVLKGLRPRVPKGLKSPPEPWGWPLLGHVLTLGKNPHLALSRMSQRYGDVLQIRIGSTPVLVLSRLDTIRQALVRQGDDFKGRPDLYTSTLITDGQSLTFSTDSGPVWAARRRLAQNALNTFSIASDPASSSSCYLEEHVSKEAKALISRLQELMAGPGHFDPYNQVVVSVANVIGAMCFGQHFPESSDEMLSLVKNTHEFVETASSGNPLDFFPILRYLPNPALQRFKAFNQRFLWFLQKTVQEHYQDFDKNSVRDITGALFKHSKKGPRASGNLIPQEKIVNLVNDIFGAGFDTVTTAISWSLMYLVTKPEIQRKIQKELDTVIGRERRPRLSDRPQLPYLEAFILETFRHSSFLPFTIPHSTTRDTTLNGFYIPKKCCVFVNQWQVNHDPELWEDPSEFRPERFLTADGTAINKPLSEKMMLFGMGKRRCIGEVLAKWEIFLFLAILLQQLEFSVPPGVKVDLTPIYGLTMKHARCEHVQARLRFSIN

As for `CN1CCN(c2nc3cc(C(F)(F)F)ccc3n3cccc23)CC1`, the figures for the activity change, negative = inhibition in assay [1] and in [3] (setting [20]) were -17.4% and 28.4%, respectively. The Potency in [2] is 200 nM (active) and 39.8 nM (active); in [4], above 46 µM; in assay [5], above 46 µM. In addition, in [6], the outcome was inactive.
Take `O=C(O)/C(=C/c1c(C(=O)O)[nH]c2cc(Cl)cc(Cl)c12)c1ccccc1`: the activity change, negative = inhibition is 1.71% in [1] and -3.51% in [3] (setting [20]). The Potency was 12.6 µM (active) in [2], above 46 µM in assay [4] and above 46 µM in assay [5]. Moreover, in assay [7] (setting [20]), the activity, negative = inhibition was 10.5%. Also, in assay [6], the molecule was called inactive.
For the molecule `Nc1ncnc2c1c(-c1ccc(Oc3ccccc3)cc1)cn2C1CCCC1`, the activity change, negative = inhibition in assay [1] is -103% (active). Moreover, the figures for the Potency in assay [2] and in assay [4] were 15.8 µM (active) and above 46 µM, respectively. For the same molecule, the activity, negative = inhibition in assay [7] (setting [20]) is -13.6%. Moreover, the result in [6] was inactive.
As to `O=c1onc2cnc3ccccc3n12`, the values for the activity change, negative = inhibition in assay [1] and in [3] (setting [20]) were -2.81% and 1.27%, respectively. For the same molecule, the Potency was 12.6 µM (active) and 2.51 µM (active) in [2]; above 46 µM in assay [4]; above 46 µM in [5]. The outcome in assay [6] was inactive.
In the case of `N=C(N)c1ccc(N)cc1`, the activity change, negative = inhibition is 6.35% in [1] and 5.12% in assay [3] (setting [20]). In addition, the Potency result in assay [2] was “inactive”. For the same molecule, the activity, negative = inhibition in [7] (setting [20]) is -11.4%. Moreover, the Potency in [4] and in assay [5] was above 46 µM each time. Moreover, the molecule was called inactive in assay [6].
As for `CC(=O)C(C)=O`, the activity change, negative = inhibition was -3.27% in assay [1] and 3.23% in assay [3] (setting [20]). Also, the Potency in assay [8], in [9], in assay [10], in assay [11], in [12] and in assay [13] was above 92 µM each time. Besides, in assay [4], the Potency was above 46 µM. In assay [7] (setting [20]), the activity, negative = inhibition is 31.9%. Besides, the call in assay [14], in assay [15], in [16], in assay [17], in assay [18] and in assay [19] was inactive.
Turning to `O=[N+]([O-])c1cccc2cn[nH]c12`, the Potency in assay [2] is 12.6 µM (active) and 2.51 µM (active). For the same molecule, the activity change, negative = inhibition in assay [3] (at 17.2 µM (top of the series)) was -4.2%; in assay [3] (at 38 µM (top of the series)) it was -7.34%. The activity, negative = inhibition in [7] (at 17.2 µM (top of the series)) was -4.16%; in assay [7] (at 38 µM (top of the series)), -5.67%.
For `CC(C)NC[C@H](O)COc1cccc2ccccc12`, the Potency in assay [2] was 0.2 µM (active).
Consider `COc1ccccc1N1CCN(CCCCNC(=O)c2ccc3ccccc3c2)CC1`, for which the values for the activity, negative = inhibition in assay [7] (at 17.2 µM (top of the series)) and in assay [7] (at 38 µM (top of the series)) were 5.11% and -1.2%, respectively.
Take `O=C(O)c1ccccc1Nc1ccccc1`: the activity change, negative = inhibition in [3] (setting [20]) was 6%. In addition, in assay [7] (setting [20]), the activity, negative = inhibition was -15.6%. Further, the Potency in assay [4] is above 46 µM.
Take `Nc1ccc2c3c(cccc13)C(=O)NC2=O`: the Potency was 1 µM (active) in [2], above 46 µM in assay [4] and above 46 µM in assay [5]. In assay [7] (setting [20]), the activity, negative = inhibition is -25.5%. Moreover, the call in [6] was inactive.
